# RORg inh: qHTS for inhibitors of ROR gamma transcriptional activity; AID 2551, 2010; Potency, µM (series often up to 53.6 µM), inactives show at the top dose activity change, negative = inhibition, usual class: inhibitors; Drosophila S2 Gal4-RORgamma UAS-luciferase reporter, 20 h; 310,000 compounds, 5.4% hits; note: nearly all actives have a fitted effect of over 60% in size
#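 Read-out: Photinus luciferase luminescence; inhibitors lower reporter signal. Insect Schneider cells with Gal4-ROR gamma fusion under metallothionein promoter, UAS reporter; 700 uM final copper sulfate induction, 20 hr, ambient temperature.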
# ALDH1A1 inh: qHTS Assay for Inhibitors of Aldehyde Dehydrogenase 1 (ALDH1A1). Purified ALDH1A1, NADH fluorescence, propionaldehyde substrate. Potency, µM (highest dose often 75.3 µM), without a hit: at the highest dose activity, negative = inhibition, most hits filed as inhibitors. 220,000 compounds, 7.3% hits. AID 1030, 2008. Aldehyde dehydrogenase 1A1 (Homo sapiens), P00352; active = well fitted inhibition curve with a large enough effect, not every such curve was filed as active; inconclusive = small, poorly fitted or top-dose-only effect, or another doubt; inactive = no such curve, though single readings can be large or run the other way;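 note: plate controls were no enzyme wells and a reference inhibitor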
# Target sequence (P00352 whole entry, looked up): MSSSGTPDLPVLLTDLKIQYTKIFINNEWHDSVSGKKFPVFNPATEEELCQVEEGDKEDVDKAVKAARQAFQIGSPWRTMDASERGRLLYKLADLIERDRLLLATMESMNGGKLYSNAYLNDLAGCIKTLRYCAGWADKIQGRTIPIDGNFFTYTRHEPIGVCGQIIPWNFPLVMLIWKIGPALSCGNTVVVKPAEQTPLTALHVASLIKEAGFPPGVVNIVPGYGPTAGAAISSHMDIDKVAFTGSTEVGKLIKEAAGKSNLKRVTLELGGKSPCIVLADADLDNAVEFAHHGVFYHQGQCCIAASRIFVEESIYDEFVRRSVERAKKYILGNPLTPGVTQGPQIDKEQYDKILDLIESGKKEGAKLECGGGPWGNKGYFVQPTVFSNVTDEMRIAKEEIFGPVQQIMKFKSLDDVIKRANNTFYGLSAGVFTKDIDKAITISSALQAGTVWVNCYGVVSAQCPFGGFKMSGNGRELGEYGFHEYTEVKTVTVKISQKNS
# VP16 counter: VP16 counterscreen qHTS for inhibitors of ROR gamma transcriptional activity; Drosophila S2 Gal4-VP16 UAS-luciferase, luminescence, 20 h; Potency, µM (titrated, usually from 53.6 µM), for the others: at the top dose activity, negative = inhibition, usual class: inhibitors; 310,000 compounds, 3.5% hits; AID 2546, 2010;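 note: Gal4-VP16 expression switched on by copper sulfate through the metallothionein promoter; nearly all actives have a fitted effect of over 50% in size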
# PLK1 PBD inh: qHTS for Inhibitors of PLK1-PDB (polo-like kinase 1 - polo-box domain): Primary Screen | Serine/threonine-protein kinase PLK1 (Homo sapiens), P53350 | Plk1 PBD binding of FITC phosphopeptide, fluorescence polarization | Potency, µM, for the others: max response, negative = inhibition, most hits filed as inhibitors | 360,000 compounds, 2.8% hits | AID 720504, 2013; note: series mostly up to about 57 µM; nearly all actives have a fitted effect of over 65% in size
# Sfp inh: qHTS Assay for Inhibitors of Bacillus subtilis Sfp phosphopantetheinyl transferase (PPTase); Potency, µM, for inactives: largest response in the series, negative = inhibition, most hits filed as inhibitors; Biochemical Sfp PPTase activity, qHTS; 310,000 compounds, 3.5% hits; 4'-phosphopantetheinyl transferase ffp (Bacillus subtilis), Q9F4F7;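 note: the enzyme is Sfp with the accession as filed and its product quenches rhodamine fluorescence; 0% = enzyme reaction without inhibitor and -100% = no enzyme wells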
#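 Fluorescence-quenching assay with 15 nM Sfp, 5 uM rhodamine-CoA and 12.5 uM BHQ-2-labelled ybbR peptide in pH 7.6 Hepes/MgCl2 buffer. Enzyme was pre-incubated with compound for 15 min at room temperature. Rate was taken from the 30-min fluorescence change (525/598 nm).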
# * marks the source's active call; other numbers are inactive results; ? = inconclusive; nt = no result shown; ! = a repeat was not active; [ ] = dose if it differs, or a comment. Shown are actives, neighbours in structure and some others; about 12% of the full set was active somewhere. Unless noted, calls come from the whole dose curve; as a rule, active = well fitted curve in the direction sought with a large enough effect; inconclusive = small, poorly fitted or top-dose-only effect, or another doubt; inactive = no such curve, though single readings can be large; an effect the other way counts as inactive or inconclusive. Unless noted, % is set by controls: 0 for no effect and ±100 for the full control effect; potency is the fitted concentration of half-maximal effect.
SMILES,RORg inh,ALDH1A1 inh,VP16 counter,PLK1 PBD inh,Sfp inh
Cc1ccc(NC(=S)NCCO)c(C)c1,-43%,-1%,4%,-1%,-7%
CC(C)NC(=O)C1(C)Cc2c(-c3ccc(N(C)C)cc3)ccnc2O1 (configuration not stated),nt,nt,nt,3%,nt
CCOc1ccc(N(C)c2ccc(/C=C3/SC(=S)NC3=O)cc2)cc1,-127%,nt,?,1%,-13%
CCOC(=O)C1=C(c2ccccc2)OC(N)=C(C#N)C1c1ccc(Br)s1 (configuration not stated),20%,-4%,?,-3%,3%
COc1ccc(C2=Nn3c(nnc3-c3ccco3)SC2)cc1,24%,?,-5%,-3%,-26%
NCCC[C@@H](CC(=O)N[C@@H]1CCCC[C@H]1C(=O)N[C@H](CC(=O)N[C@@H](CCC(=O)O)CC(=O)O)Cc1ccccc1)NC(=O)C[C@H](CO)NC(=O)[C@@H]1CNCC[C@H]1N,-19%,-8%,5%,nt,9%
CCc1nc2ccc(C(=O)NCCCN(C)C)cn2c1N(C)CCCc1ccccc1,nt,nt,nt,-8%,nt
CCc1sc(N)nc1-c1ccccc1,-44%,?,?,-16%,79µM*
CC(=O)OCCn1c2nc(=O)[nH]c(=O)c-2nc2cc(C)c(C)cc21,-15%,1%,7%,0.84µM*,7%
O=C(O)c1cc(-c2ccc(-c3ccccc3)cc2)nc2cc3ccccc3cc12,nt,-7%[13.5 µM],nt,nt,nt
S=C1NCCc2ccccc2C1c1ccccc1Cl (configuration not stated),7.9µM*,6%,3.5µM*,-7%,5%
Cc1[nH]c(=O)c(C(=O)/C=C/c2ccccc2F)c2c1CCCC2,5.6µM*,-4%,5.6µM*,-11%,-9%
S=C1SCN(Cc2ccccc2)CN1Cc1ccccc1,?,nt,?,0%,-10%
Cn1c(=O)[nH]c(=O)c2c1nc(Br)n2CCSc1nnnn1-c1ccccc1,1%,-3%,-7%,0%,24%
O=C(NC(=S)Nc1ccc(N2CCOCC2)cc1)c1cccc(Cl)c1,2.5µM*,?,11µM*,-13%,-3%
COc1ccc(C2C=C(c3cccs3)Nc3nc(CCCO)nn32)cc1 (configuration not stated),24%,?,-4%,nt,16µM*
CN(C)c1ccc(C(=C2C=CC(=[N+](C)C)C=C2)c2ccc(N(C)C)cc2)cc1,1.1µM*,-4%,1.6µM*!,nt,45µM*!
CCOC(=O)/C(C#N)=C/c1ccc(OCC(=O)Nc2ccc(C)c(C)c2)c(OC)c1,-1%,?,-7%,2%,-19%
CC(=O)Nc1ccn(C2OC(C(COC(C)=O)NC(=O)C(CCCCNC(=O)OCc3ccccc3)NC(=O)OC(C)(C)C)C(OC(C)=O)C2OC(C)=O)c(=O)n1 (configuration not stated),-23%,nt,-7%,nt,-3%
Oc1ccc2ccccc2c1CNc1ccc(Br)cn1,?,nt,-4%,5%,0%
COCCCn1c(SCC(N)=O)nnc1-c1ccccc1,-16%,9%,-2%,-11%,2%
CC1(C(=O)NCc2cccc(Cl)c2)Cc2c(-c3ccc4c(c3)OCO4)ccnc2O1 (configuration not stated),nt,nt,nt,3%,nt
O=c1ccc(-c2nc3ccccc3n2Cc2ccccc2Cl)c[nH]1,-29%,?,9%,5%,11%
O=C(CSc1ccc2c(c1)OCCO2)Nc1ccc(Br)cc1,8%,7.1µM*,-1%,0%,0%
COc1ccccc1C=NN=C1c2ccccc2-c2ccccc21,nt,nt,nt,8%,nt
SMILES,RORg inh,ALDH1A1 inh,VP16 counter,PLK1 PBD inh,Sfp inh
OC[C@H](O)[C@H](O)[C@@H](O)[C@@H](O)[C@@H]1SC(c2ccccc2)=NN1c1ccccc1,8.9µM*,nt,-25%,?,-4%
O=C1NCN(c2ccccc2)C12CCN(CCCC(c1ccc(F)cc1)c1ccc(F)cc1)CC2,13µM*!,-3%,18µM*!,-20%,79µM*!
Cc1ccc(NC(=O)N2CCCCCC2)cc1C,-1%,nt,-6%,-1%,-4%
Cc1ncc(CO)c(/C=N/NC(=O)c2ccc(O)cc2)c1O,10µM*,11%,?,-3%,-4%
COc1ccc(NC(=O)C(c2cc3ccccc3o2)n2c(=O)c(-c3cc4ccccc4[nH]3)nc3ccccc32)cc1 (configuration not stated),nt,nt,nt,-5%,nt
CCOc1ccc(N(CCCCO)C(=S)NC(=O)c2ccc(C)c(Br)c2)cc1,2.5µM*,22µM*,5.6µM*,?,-20%
Cc1c(CN2CCCC(C(=O)c3cccc(OC(C)C)c3)C2)c(=O)n(-c2ccccc2)n1C (configuration not stated),-9%,?,-2%,-23%,17%
Cc1cc2nc(/C(C#N)=C/c3ccncc3)[nH]c2cc1C,-15%,0%,0%,27µM*,0%
O=C(c1ccc2c(c1)OCO2)C1CCCN(Cc2ccc3nsnc3c2)C1 (configuration not stated),-1%,?,-6%,-3%,2%
CCN(Cc1ccccc1)c1ccc(/C=N/NS(=O)(=O)c2ccc(C)c([N+](=O)[O-])c2)cc1,?,3.2µM*,-7%,24µM*,?
Cc1cccc2cc(C(c3nnnn3Cc3ccccc3)N3CCN(C)CC3)c(=O)[nH]c12 (configuration not stated),16%,?,0%,-2%,15%
O=C(Nc1ccccc1C(=O)O)c1ncn[nH]1,5%,4%,2%,-5%,45µM*
CCOC1=C2CN(S(=O)(=O)c3ccc(C)cc3)[C@H](c3cccc4ccccc34)C[C@H]2[C@H]2C(=O)N(c3ccccc3)C(=O)[C@H]2C1,nt,nt,nt,-5%,nt
Cc1nn(C)c(C(=O)N/N=C/c2ccc(-c3ccccc3)cc2)c1Cl,8.9µM*,nt,11µM*,2%,-4%
O=C(NC(=S)NCc1ccccc1)C1CC1,6.3µM*,-3%,?,-14%,23%
Cc1nc2cnc(N3CCOCC3)nc2n(C[C@H]2CCCO2)c1=O,2%,?,-9%,nt,27%
Cc1ccc(CNC(=O)CCS(=O)(=O)c2cc(Br)cc3c2N(C(=O)C2CC2)CC3)o1,3%,10µM*,-2%,-20%,10µM*
COc1cc(/C=C/CNC[C@H]2O[C@@H](n3cc(C)c(=O)[nH]c3=O)C[C@@H]2O)ccc1O,nt,nt,nt,-16%,nt
CCc1c(C)nc(SC(C(=O)O)c2ccccc2)c(C#N)c1C (configuration not stated),32%,7%,-1%,-5%,14%
O=C(O)C1CCCCN1c1ccccc1[N+](=O)[O-] (configuration not stated),nt,nt,nt,-6%,nt
Cc1nn(-c2cccc(C(F)(F)F)c2)c(Cl)c1/C=N/Nc1cccc(C(=O)O)c1,-20%,-5%,?,24µM*,-15%
